# An excerpt weighted towards active compounds, which were near 6.3% of everything screened.
# tim23-1 inh = growth inhibitors of tim23-1 mutant yeast. S. cerevisiae tim23-1 growth, BacTiter-Glo luminescence, 24 h. inhibition, % at 20 µM. 330,000 compounds, 1.3% hits. AID 463212;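 active = growth inhibition of the mutant yeast at or above 50%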;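 also: temperature-sensitive mutant grown at 25 °C; plate controls were DMSO-treated mutant yeast for no effect and medium wells lacking yeast for full effect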
# TIM10 inh = inhibits growth of TIM10 yeast strain | AID 463195 | S. cerevisiae TIM10 strain growth, BacTiter-Glo luminescence, 24 h | inhibition, % at 10 µM | 330,000 compounds, 1.4% hits;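 active = inhibition of 40% or more at the single tested concentration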;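 also: wild-type TIM10 isogenic control strain grown at permissive 25 °C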
# MPTP block = blocks calcium-induced mitochondrial swelling | AID 602449 | inhibition, % at 10 µM | isolated mouse mitochondria, Ca2+ swelling absorbance, 30 min | 360,000 compounds, 1.4% hits;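 active = inhibition of 50% or more, scaled per plate between neutral and stimulator controls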;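 also: 0% = DMSO wells given calcium and 100% = 1 mM EGTA wells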
# Mdm2-MdmX inh = disrupts the human Mdm2-MdmX interaction | O15151+Q00987 | SaOS-2 split-luciferase Mdm2/MdmX complementation, luminescence | inhibition, % at 8 µM | 330,000 compounds, 3% hits | AID 485346;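 active = inhibition of at least 50% at 8 µM in the primary screen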
# Target sequence (O15151 whole entry, looked up): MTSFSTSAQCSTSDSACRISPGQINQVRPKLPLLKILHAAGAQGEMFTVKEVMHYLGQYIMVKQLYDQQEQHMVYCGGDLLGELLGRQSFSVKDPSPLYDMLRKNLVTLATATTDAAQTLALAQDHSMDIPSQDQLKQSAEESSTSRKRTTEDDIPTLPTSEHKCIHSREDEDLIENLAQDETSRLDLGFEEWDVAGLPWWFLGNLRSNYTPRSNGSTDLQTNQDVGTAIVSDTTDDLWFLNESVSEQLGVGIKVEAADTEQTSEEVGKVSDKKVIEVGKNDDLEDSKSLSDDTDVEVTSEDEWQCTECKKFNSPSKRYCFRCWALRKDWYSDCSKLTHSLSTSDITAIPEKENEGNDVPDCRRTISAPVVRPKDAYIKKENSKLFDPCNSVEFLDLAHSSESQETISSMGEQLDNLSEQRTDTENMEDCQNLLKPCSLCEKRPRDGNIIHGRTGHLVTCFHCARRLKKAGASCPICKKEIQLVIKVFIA
# Target sequence (Q00987 whole entry, looked up): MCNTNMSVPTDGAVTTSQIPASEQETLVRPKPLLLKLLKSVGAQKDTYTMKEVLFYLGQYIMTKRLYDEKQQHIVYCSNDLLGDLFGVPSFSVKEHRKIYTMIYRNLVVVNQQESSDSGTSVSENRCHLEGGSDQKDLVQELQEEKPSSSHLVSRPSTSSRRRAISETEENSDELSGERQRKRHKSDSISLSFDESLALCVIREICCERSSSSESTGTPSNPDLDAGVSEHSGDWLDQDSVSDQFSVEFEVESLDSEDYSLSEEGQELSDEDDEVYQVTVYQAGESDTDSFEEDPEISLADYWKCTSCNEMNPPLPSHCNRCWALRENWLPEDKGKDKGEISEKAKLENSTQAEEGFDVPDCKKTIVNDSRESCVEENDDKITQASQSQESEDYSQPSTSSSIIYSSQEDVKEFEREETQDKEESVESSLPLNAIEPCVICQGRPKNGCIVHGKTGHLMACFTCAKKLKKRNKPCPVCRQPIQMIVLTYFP
# tim10-1 inh = growth inhibitors of tim10-1 mutant yeast | 330,000 compounds, 2.2% hits | AID 463190 | inhibition, % at 20 µM | S. cerevisiae tim10-1 ts strain growth, BacTiter-Glo, 24 h;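 active = inhibition of at least 40%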;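 also: mutant grown at 25 °C; 0% = DMSO wells with yeast and 100% = wells holding no yeast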
# Mdm2 MdmX conf = human Mdm2/MdmX binding inhibition, confirmed; luminescent assay; inhibition, % at 8 µM; 10,000 compounds, 55% hits; shares compounds with Mdm2-MdmX inh; in the data active = inhibition above about 40%
# FLuc counter = inhibits full-length luciferase, flagging false Mdm2/MdmX hits. shares compounds with Mdm2-MdmX inh. 6,200 compounds, 77% hits. SaOS-2 full-length luciferase counterscreen, luminescence. inhibition, % at 8 µM;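 active = mean inhibition at 8 µM reaching about 37%, which flags the compound as non-specific, limit read from the data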;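 also: p53-null SaOS-2 cells with luciferase driven by a doxycycline-inducible promoter; compound on cells about two nights before reading with doxycycline added after day one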
# The depositor's hits bear a star; · = no result shown.
SMILES,tim23-1 inh,TIM10 inh,MPTP block,Mdm2-MdmX inh,tim10-1 inh,Mdm2 MdmX conf,FLuc counter
O=C(NCc1ccco1)c1cccc2c(-c3ccc(F)c(F)c3)coc12,·,·,1,·,·,·,·
CC1(C)CC(=O)C=C(c2n[nH]nc2-c2ccccc2)C1,·,·,1,·,·,·,·
CN1C(=O)c2cccc3c(S(=O)(=O)Nc4ccccc4F)ccc1c23,27,0,0,51*,-35,19,·
CCOC(=O)Nc1ccc2nc(-c3cscn3)[nH]c2c1,·,·,-1,·,·,·,·
CCCCc1ccc(NC(=O)C(=O)NCCN2CCN(Cc3ccc([N+](=O)[O-])cc3)CC2)cc1,2,-12,31,67*,-7,36,·
Cc1ccnc(NC(c2ccccc2)c2ccc3cccnc3c2O)c1 (centres undefined),·,·,2,·,·,·,·
CC1(c2nc3ccccc3[nH]2)CCC(=O)N1Cc1cccs1 (centres undefined),·,·,1,·,·,·,·
COc1cccc(-c2nc(Oc3cc(C)cc(C)c3)c3ccccc3n2)c1O,9,-8,·,64*,11,30,·
CCc1nc2ccc(C(=O)N(C)Cc3ccccc3)cn2c1N(C)Cc1ccc(OC)cc1,·,·,1,·,·,·,·
O=C(NC1c2ccccc2-c2ccccc21)N1CCOCC1,-6,-7,0,50*,2,15,·
COc1ccc(NC(=O)C(=O)N/N=C\c2ccc(CNC(=O)C(=O)Nc3ccc(C)c(C)c3)o2)c(OC)c1,-12,-15,·,92*,-3,46*,95*
COc1ccc(-c2cccc(-c3cc(=O)oc4cc(OC)c(OC)c(OC)c34)c2)cc1,30,-7,0,37,-2,·,·
CC(=O)c1ccc(S(=O)(=O)N2CCN(CC(=O)NC(=O)NC3CCCCC3)CC2)cc1,·,·,-1,·,·,·,·
CN1/C(=C/C(=O)CSc2ccccc2C(=O)O)C(C)(C)c2ccccc21,-3,7,1,12,15,·,·
Cc1cccc(NC(=O)CSc2nc3c([nH]c4ccccc43)c(=O)n2C)c1,-1,-2,-1,65*,-3,1,·
CC(=O)Nc1ccc(-c2ccnc3c2CC(C)(C(=O)NCc2ccc(N4CCN(C)CC4)cc2)O3)cc1 (centres undefined),·,·,0,·,·,·,·
COc1ccc2c(c1)NC(c1cc(Cl)cc(Cl)c1O)c1cccn1-2 (centres undefined),1,16,2,81*,1,16,·
CCCCCc1cc(=O)oc2c(C(CCN(CC)CC)c3ccc(OC)cc3)c(OC)cc(OC)c12 (centres undefined),39,13,2,100*,11,34,51*
COC(=O)C1=CN(c2ccc(C(C)(C)C)cc2)C(N)=C(C#N)C1c1ccccc1F (centres undefined),·,·,-1,·,·,·,·
Brc1ccc(N=NNc2ccccc2)cc1,33,15,6,-47,31,·,·
O=C(Oc1cccc2c(O)cccc12)c1ccccc1Cl,·,·,2,·,·,·,·
O=C(Nc1nc2ccccc2s1)c1cc(-c2ccccc2)nn1-c1ccccc1,8,-3,4,86*,15,47*,110*
CCCCCc1cc(=O)oc2c(C(CCN3CCCCC3)c3ccc(OC)cc3)c(OC)cc(OC)c12 (centres undefined),25,7,15,96*,22,31,44*
CCS(=O)(=O)N1Cc2cc(C(=O)N(C)C)nc(-c3cccc(-c4ccc(F)cc4)c3)c2[C@H]1CCO,·,·,-1,·,·,·,·
CC(CN1CCCCC1)NC(=O)c1scnc1-c1ccccc1 (centres undefined),·,·,-1,·,·,·,·
SMILES,tim23-1 inh,TIM10 inh,MPTP block,Mdm2-MdmX inh,tim10-1 inh,Mdm2 MdmX conf,FLuc counter
COc1cccc(/C=N/NC(=O)C[n+]2ccccc2)c1O,4,21,0,3,15,·,·
Cc1cccc(NC(=O)c2nc[nH]c2C(=O)NCCN(CCNC(=O)c2[nH]cnc2C(=O)Nc2cccc(C)c2)CCNC(=O)c2[nH]cnc2C(=O)Nc2cccc(C)c2)c1,12,20,0,86*,11,51*,39*
COc1cc(/C=C2/CCC/C(=C\c3cc(O)c(OC)c(Cl)c3)C2=O)cc(Cl)c1O,10,2,18,95*,4,80*,52*
COC(=O)c1ccc2nc(-c3ccco3)c(Cc3ccc(OC)cc3C)n2c1,·,·,-2,·,·,·,·
COc1ccc(-c2coc3c(C(=O)NCc4ccc(F)c(F)c4)cccc23)c(C)c1,·,·,24,·,·,·,·
O=C(Nc1ccccc1)c1nc[nH]c1C(=O)NCCCCCCNC(=O)c1[nH]cnc1C(=O)Nc1ccccc1,12,5,0,87*,9,33,·
COCc1cc(=O)[nH]c(Nc2nc3ccc(C)cc3o2)n1,13,2,-2,78*,12,8,·
COc1ccc(C(=O)Nc2ccc(C)cn2)c(OC)c1,33,26,2,68*,-12,67*,85*
CC(=O)N(C)C[C@@H]1Oc2ncc(C#Cc3ccc(F)cc3)cc2C(=O)N([C@@H](C)CO)C[C@H]1C,·,·,0,·,·,·,·
O=C(Nc1ccccc1C(=O)Nc1nnc(C(F)(F)F)s1)c1ccccc1,26,-10,1,97*,13,97*,20
CC(O)(c1cccnc1)c1nc(-c2cc(F)cc(F)c2)cs1 (centres undefined),·,·,1,·,·,·,·
CCc1ccc(C(=O)C(C)OC(=O)Cc2n[nH]c(=O)c3ccccc23)cc1 (centres undefined),19,17,1,59*,18,74*,58*
O=C1Nc2ccc(Br)cc2C1(O)c1ccccc1 (centres undefined),11,0,-1,9,21,·,·
N#C/C(=C(/O)COC(=O)CCC1CCCCC1)c1nc2ccccc2[nH]1,10,17,-1,66*,7,6,·
O=C(/C=C/NNC(=O)c1ccccc1O)c1ccccc1,23,5,2,57*,28,13,·
O=c1cccc(-c2ccc3ccccc3c2)o1,·,·,0,·,·,·,·
CC(=O)C(=Cc1ccc(Cl)cc1)C(=O)c1ccccc1,·,·,-3,·,·,·,·
Cc1ccc(C(=O)/C=C/N(C)C)o1,-5,14,-1,10,6,·,·
CCOc1ccccc1NC(=O)c1cc(-c2cc(OC)c(OC)c(OC)c2)nc2ccccc12,27,15,-1,55*,33,30,·

# Screening results from PubChem BioAssay.
